Test [1] can be described thus: qHTS assay to identify small molecule agonists of the vitamin D receptor (VDR) signaling pathway - cell viability counter screen (AID 743224; active = well fitted curve in the direction sought with a large enough effect in the repeat runs; an effect the other way counts as inactive or inconclusive; also: nearly all actives have a fitted effect of over 50% in size; also: potency is read from the fitted curve at half-maximal effect). The method in brief: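 VDR-bla cell line, quantitative HTS format; 16 h compound incubation (37C, 5% CO2); ATP-based CellTiter-Glo luminescence measured in the reporter assay wells.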
A short description of test [2]: qHTS assay to identify small molecule antagonists of the vitamin D receptor (VDR) signaling pathway - cell viability counter screen (AID 743225; active = well fitted curve in the direction sought with a large enough effect in the repeat runs; an effect the other way counts as inactive or inconclusive; also: nearly all actives have a fitted effect of over 50% in size; also: potency is read from the fitted curve at half-maximal effect). The method in brief: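 Read-out: CellTiter-Glo luminescence measured 30 min after reagent addition at room temperature. Cells were VDR-bla HEK 293T exposed 16 h at 37C, 5% CO2, to compound with 3 nM final calcitriol agonist.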
In general terms: qHTS replaces the single test concentration by a dilution series.

Test [3] can be described thus: qHTS assay to identify small molecule agonists of the NFkB signaling pathway - cell viability counter screen (AID 1159515). Also: nearly all actives have a fitted effect of over 55% in size. Also: potency is read from the fitted curve at half-maximal effect. The method in brief:
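Viability in NFkB-bla ME-180 cells was measured by CellTiter-Glo luminescence, 30 min room temperature, in wells already treated 5 hr with compounds and read for reporter FRET.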

Test [4] in a line: qHTS assay to identify small molecule agonists of the endoplasmic reticulum stress response signaling pathway - cell viability counter screen (AID 1159517). Also: nearly all actives have a fitted effect of over 50% in size. Also: potency is read from the fitted curve at half-maximal effect. The essentials:
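Luminescence readout: CellTiter-Glo, 30 min RT, same wells as the ESRE-bla reporter read. HeLa ESRE-bla, 1,500 cells/well, o/n 37 C; cpd 5 hr 37 C/5% CO2.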

In test [5] the target is Nuclear receptor ROR-gamma (Homo sapiens) (UniProt P51449). Nature of the test: qHTS assay to identify small molecule antagonists of the retinoid-related orphan receptor gamma (ROR-gamma) signaling pathway (AID 1159521; active = well fitted curve in the direction sought with a large enough effect in the repeat runs; an effect the other way counts as inactive or inconclusive; also: nearly all actives have a fitted effect of over 50% in size; also: potency is read from the fitted curve at half-maximal effect). The method in brief: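 CHO Tet-on RORγ, RORE-luc reporter. Cpd 2 h pre-incubation, then dox hyclate 1 uM final, 16 h, 37 C/5% CO2. ONE-Glo luminescence; decrease = antagonist.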

Test [6] can be described thus: qHTS assay to identify small molecule agonists of the AP-1 signaling pathway - cell viability counter screen (AID 1159525). Also: nearly all actives have a fitted effect of over 55% in size. Also: potency is read from the fitted curve at half-maximal effect. The method in brief: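 ME-180 AP-1-bla, 2500 cells/well, Opti-MEM + 0.5% dialyzed FBS; overnight 37 °C; cpd 15-pt titration, 5 h 37 °C; CellTiter-Glo 30 min RT; luminescence read; normalised to TOAB and DMSO controls.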
The nature of test [7]: qHTS assay to identify small molecule agonists of the AP-1 signaling pathway (AID 1159526).
In test [8] the target is Retinoic acid receptor RXR-alpha (Homo sapiens) (UniProt P19793). Nature of the test: qHTS assay to identify small molecule agonists of the RXR signaling pathway (AID 1159527). Also: nearly all actives have a fitted effect of over 35% in size. The essentials:
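Read-out: beta-lactamase FRET ratio (405 nm excitation, 460 and 530 nm emission) after 2 hr substrate loading at room temperature. Cells were RXR-alpha-UAS-bla HEK 293T treated with compounds for 16 hr in 2% charcoal-stripped FBS medium.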

A short description of test [9]: qHTS assay to identify small molecule antagonists of the retinoid-related orphan receptor gamma (ROR-gamma) signaling pathway - cell viability counter screen (AID 1159520; active = well fitted curve in the direction sought with a large enough effect in the repeat runs; an effect the other way counts as inactive or inconclusive; also: nearly all actives have a fitted effect of over 50% in size; also: potency is read from the fitted curve at half-maximal effect). The essentials: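 Tet-on ROR gamma CHO cells (1,000/well) were plated 4 hr, given compounds in DMSO for 2 hr at 37 C, then induced with 1 uM final doxycycline for 16 hr. Viability was read as ATP by CellTiter-Glo luminescence after 30 min.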

Test [10] is described as follows: qHTS assay to identify small molecule agonists of the endoplasmic reticulum stress response signaling pathway (AID 1159516; active = well fitted activation curve with a large enough effect in the signal ratio in the repeat runs, not every such curve was filed as active; the % refers to the signal ratio). The method in brief:
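ER stress element reporter (bla) in HeLa. 1,500 cells/well, overnight attachment; 5 hr compound; 2 hr RT substrate; dual-emission fluorescence.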

Where “and” joins values, the source holds several entries; their conditions need not be identical. Equal values may be shown once. Results filed as inconclusive are left out. Some structures have more than one record in an assay (separate samples or runs), and their calls can disagree. Calls of active or inactive are those of the source. Unless noted, calls follow the shape of the full dose curve.

Retinoic acid receptor RXR-alpha (Homo sapiens), sequence (P19793 whole entry, looked up): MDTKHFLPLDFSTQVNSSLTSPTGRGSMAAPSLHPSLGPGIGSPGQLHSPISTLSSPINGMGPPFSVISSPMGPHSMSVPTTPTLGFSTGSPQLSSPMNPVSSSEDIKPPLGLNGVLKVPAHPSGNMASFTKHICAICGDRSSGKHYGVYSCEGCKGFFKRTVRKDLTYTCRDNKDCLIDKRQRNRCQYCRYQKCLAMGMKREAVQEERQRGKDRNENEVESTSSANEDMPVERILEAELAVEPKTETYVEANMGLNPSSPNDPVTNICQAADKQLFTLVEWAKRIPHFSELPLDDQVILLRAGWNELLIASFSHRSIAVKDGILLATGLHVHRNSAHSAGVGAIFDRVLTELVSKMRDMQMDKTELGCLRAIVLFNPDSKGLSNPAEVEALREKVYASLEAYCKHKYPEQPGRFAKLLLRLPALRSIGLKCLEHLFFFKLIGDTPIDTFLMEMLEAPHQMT

Take `Oc1ccc(Cl)c(Cl)c1`: the Potency entry in test [1], in [2], in [3], in [4], in test [6] and in test [7] was “inactive” throughout. Besides, in test [8], the Potency entry was “inactive”. Also, the Potency in [5] is 17 µM (active).
As for `CCCCCCCCCCCCCCn1cc[n+](C)c1`, the Potency in [1] is 8.72 µM (active) and 24.3 µM (active) and inactive; in [2] it was 27.6 µM (active) and 43.2 µM (active) and inactive; in test [4], 6.18 µM (active) and 19.3 µM (active) and inactive; in test [9], 27.4 µM (active) and 34 µM (active) and inactive; in test [6], 49.1 µM (active) and 48.5 µM (active) and inactive. In test [3], the Potency result was “inactive”.
As for `Clc1ccc(C(Cl)(Cl)Cl)cc1Cl`, the Potency entry in test [1], in test [2], in [3], in [5], in [6] and in test [7] was “inactive” each time. In addition, in test [8], the Potency result is “inactive”.
As to `Clc1ccc(C(c2ccc(Cl)cc2)C(Cl)Cl)cc1`, the Potency is 49.8 µM (active) and 38.9 µM (active) in [1]; 49800 nM (active) in test [3]; 22.2 µM (active) and 54.9 µM (active) in test [4]; 55.4 µM (active) and 54.5 µM (active) in test [5]; 24.9 µM (active) and 34.7 µM (active) in test [6].
Regarding `COc1ccc2c3c1O[C@H]1[C@H](O)CC[C@H]4[C@@H](C2)N(C)CC[C@@]341`, the Potency result in test [1], in [2], in test [3], in test [9], in test [5] and in test [6] was “inactive” in each case. The Potency entry in test [7] was “inactive”.
`O.O.O.O=C([O-])[C@H]([O-])[C@@H]([O-])C(=O)[O-].O=C([O-])[C@H]([O-])[C@@H]([O-])C(=O)[O-].[K+].[K+].[Sb+3].[Sb+3]`: the Potency entry in [1], in [2] and in test [3] was “inactive” in each case. The Potency in test [5] is 1.94 µM (active).
On to `C#CC1(O)CCCCC1`, for which the Potency entry in test [1], in test [2], in [3], in test [4], in [5] and in test [6] was “inactive” in each case. For the same compound, the Potency result in test [7] and in test [8] was “inactive” throughout.
`CCC1(CC)C(=O)N=C(O)NC1=O`: the Potency entry in test [1], in [2], in [3], in [4], in test [5] and in test [6] was “inactive” in each case.
With `Oc1ccc2[nH]cc(CCCCN3CC=C(c4ccccc4)CC3)c2c1`, the Potency entry in test [1], in test [2], in test [3], in [4], in test [9] and in [6] was “inactive” in each case.
In the case of `c1ccc2c(c1)cc1ccc3cccc4ccc2c1c34`, the Potency entry in test [1], in test [3], in [4], in [5] and in [6] was “inactive” throughout.
In the case of `CCCCCCCc1ccc(O)cc1`, the Potency entry in test [2], in test [3] and in test [5] was “inactive” in each case. Further, the Potency in test [6] was 54.9 µM (active).
Turning to `Cc1cccc(Cc2cnc[nH]2)c1C`, the Potency result in [1], in [2], in test [3], in test [4], in [5] and in test [6] was “inactive” throughout. Besides, the Potency entry in test [8] is “inactive”.
For the compound `COP(=S)(NC(C)C)Oc1ccc(C)cc1[N+](=O)[O-]` (stereo not given), the Potency entry in test [1], in test [2], in [3], in test [4], in test [9] and in test [6] was “inactive” each time. The Potency result in [7] was “inactive”.
Take `O=C1C2(Cl)C3(Cl)C4(Cl)C(Cl)(Cl)C5(Cl)C3(Cl)C1(Cl)C5(Cl)C24Cl` (stereo not given): the Potency in test [1] was 48.2 µM (active) and 41.8 µM (active); in test [2], 48.2 µM (active) and 46.9 µM (active); in [3], 52600 nM (active); in test [4] it was 48.2 µM (active); in test [9], 21.3 µM (active) and 46.5 µM (active); in test [5] it was 12 µM (active) and 29.3 µM (active). In addition, the Potency in [6] was 30.4 µM (active).
As for `CC(O)C(=O)[O][Hg][c]1ccccc1` (stereo not given), the Potency in test [1] was 1.23 µM (active); in test [2] it was 1.74 µM (active); in [3] it was 871 nM (active); in test [4] it was 1.1 µM (active); in test [5], 0.486 µM (active); in test [6], 2.45 µM (active).
For the compound `O=C(Nc1ccc(F)cc1F)c1cccnc1Oc1cccc(C(F)(F)F)c1`, the Potency entry in test [1], in test [2], in [3], in test [4], in [5] and in test [6] was “inactive” each time. For the same compound, the Potency entry in [8] was “inactive”.
In the case of `NC(=O)C(Cl)Cl`, the Potency result in [1], in test [2], in test [3], in test [4], in test [9] and in test [6] was “inactive” each time. In test [7], the Potency entry is “inactive”.
Regarding `COc1c2c(cc3c1OCO3)CCN(C)C2`, the Potency entry in test [1], in test [2], in [3], in [9], in test [5] and in test [6] was “inactive” each time. In [8], the Potency result was “inactive”.
Consider `Nc1c(Cl)c(Cl)c(Cl)c(Cl)c1Cl`, for which the Potency entry in test [2], in test [3], in test [9] and in test [5] was “inactive” each time.
Consider `CC(C)(C)c1ccc(OP(=O)(Oc2ccccc2)Oc2ccccc2)cc1`, for which the Potency result in test [1], in [3], in test [4], in test [9] and in test [7] was “inactive” in each case.
On to `CC(=O)[O][Pb]([c]1ccccc1)([c]1ccccc1)[c]1ccccc1`, for which the Potency in test [1] is 1.55 µM (active); in test [2] it was 0.977 µM (active); in [3], 871 nM (active); in test [4], 24.5 µM (active); in [5] it was 0.193 µM (active); in test [6] it was 15.5 µM (active).
As for `NC1CCC(CC2CCC(N)CC2)CC1` (stereo not given), the Potency entry in [1], in test [10], in [4], in test [9], in [5] and in [6] was “inactive” throughout. Further, the Potency result in test [7] was “inactive”.
In the case of `CC1(C)C(C=C(Cl)Cl)C1C(=O)OC(C#N)c1ccc(F)c(Oc2ccccc2)c1` (stereo not given), the Potency result in test [1], in [3], in test [4], in [9] and in test [6] was “inactive” each time.
As to `CCCCC/C=C\C/C=C\C/C=C\C/C=C\CCCC(=O)NCC(=O)O`, the Potency entry in test [1], in test [3], in [9] and in test [5] was “inactive” throughout.
On to `COC(=O)c1ccccc1S(=O)(=O)NC(=O)Nc1nc(C)nc(OC)n1`, for which the Potency result in test [1], in [2], in [3], in [4], in [9] and in test [6] was “inactive” each time. For the same compound, the Potency result in test [7] and in [8] was “inactive” each time.
Turning to `Cc1ccc2cc3c(ccc4ccccc43)c3c2c1CC3`, the Potency entry in test [1], in [2], in test [3], in test [4], in test [5] and in [6] was “inactive” in each case. The Potency result in test [7] and in test [8] was “inactive” in each case.
Consider `C#CCC1=C(C)C(OC(=O)C2C(C=C(C)C)C2(C)C)CC1=O` (stereo not given), for which the Potency result in test [1], in [3], in [4] and in [6] was “inactive” in each case.
